In the library only some 19% were active in any assay of this set; here they are far more common.
IL1B secr inh: qHTS for Inhibitors of Inflammasome Signaling: IL-1-beta AlphaLISA Primary Screen. THP-1 LPS/ATP IL-1B secretion, AlphaLISA, 16 h; active compounds read low. activity change, % at 57.5 µM. 4.7% of 360,000 active; in the data active = activity change below about -50%; inconclusive = mostly about -30% to -49%; also: % is scaled to controls: 0 for no effect and ±100 for the full control effect
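Secreted IL-1B measured by AlphaLISA bead assay after 16 h compound exposure of THP-1 cells; compounds (final up to 57.5 uM) added 1 h before LPS (250 ng/mL) and ATP (1.25 mM) stimulation; lower signal means less secretion.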
HepG2 tox: qHTS for Inhibitors of TGF-b: Cytotox Counterscreen | 0.76% of 410,000 active | HepG2 CAGA-GFP viability, ATP luminescence, 18 h | AID 588856, 2011 | Potency, µM (highest dose often 46.1 µM), inactives show at the highest dose activity change, negative = cytotoxicity, actives largely listed as cytotoxic; also: potency is read from the fitted curve at half-maximal effect
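CellTiter-Glo luminescence gave cytotoxicity after 18 hours at 37 degrees C. The cells were HepG2 CAGA-GFP in 1% FBS DMEM, stimulated with 500 pg/mL TGF-beta after compound addition. %Activity was normalised to no-cell wells (complete cell-killing) and DMSO (no toxicity), and curves were fitted and classified.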
TDP1 cell CPT: qHTS for Inhibitors of human tyrosyl-DNA phosphodiesterase 1 (TDP1): qHTS in cells in presence of CPT. chicken DT40 Tdp1-/-;hTDP1 cells + 20 nM CPT, ATP luminescence, 48 h. Potency, µM (series often up to 46.2 µM), for the others: top-dose activity change, negative = growth inhibition, usual class: inhibitors. 12% of 420,000 active; also: potency is read from the fitted curve at half-maximal effect; % is scaled to controls: 0 for no effect and ±100 for the full control effect; nearly all actives have a fitted effect of over 55% in size
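Chicken DT40 Tdp1-/- cells complemented with human TDP1, 400 cells/well, exposed to compounds plus 20 nM camptothecin for at least 48 h at 37 C; viability read as ATP content by CellTiter-Glo luminescence.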
TGFb SMAD3 inh: qHTS for Inhibitors of TGF-b | HepG2 CAGA-GFP TGF-b/SMAD3 reporter, GFP fluorescence, 18 h; TGF-beta stimulated, 500 pg/mL final | Potency, µM (series often up to 46.1 µM), for inactives: at the top dose activity, negative = inhibition, hits mostly inhibitors | 1.2% of 410,000 active | AID 588855, 2011; also: potency is read from the fitted curve at half-maximal effect; % is scaled to controls: 0 for no effect and ±100 for the full control effect; nearly all actives have a fitted effect of over 65% in size
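Smad-responsive CAGA-GFP expression was quantified in HEPG2 cells exposed to compounds and 500 pg/mL final TGF-beta for 18 h at 37 degrees C; unstimulated wells defined full inhibition.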
ASM inhibitor: Inhibitors of Secretory Acid Sphingomyelinase (S-ASM): qHTS; Sphingomyelin phosphodiesterase (Homo sapiens), P17405; placental ASM, HMU-PC fluorogenic substrate, 60 min; Potency, µM (doses to about 57.5 µM), for the others: top-dose activity change, negative = inhibition, usual class: inhibitors; 0.006% of 340,000 active; also: potency is read from the fitted curve at half-maximal effect
Target sequence (P17405 47-631 limits assumed): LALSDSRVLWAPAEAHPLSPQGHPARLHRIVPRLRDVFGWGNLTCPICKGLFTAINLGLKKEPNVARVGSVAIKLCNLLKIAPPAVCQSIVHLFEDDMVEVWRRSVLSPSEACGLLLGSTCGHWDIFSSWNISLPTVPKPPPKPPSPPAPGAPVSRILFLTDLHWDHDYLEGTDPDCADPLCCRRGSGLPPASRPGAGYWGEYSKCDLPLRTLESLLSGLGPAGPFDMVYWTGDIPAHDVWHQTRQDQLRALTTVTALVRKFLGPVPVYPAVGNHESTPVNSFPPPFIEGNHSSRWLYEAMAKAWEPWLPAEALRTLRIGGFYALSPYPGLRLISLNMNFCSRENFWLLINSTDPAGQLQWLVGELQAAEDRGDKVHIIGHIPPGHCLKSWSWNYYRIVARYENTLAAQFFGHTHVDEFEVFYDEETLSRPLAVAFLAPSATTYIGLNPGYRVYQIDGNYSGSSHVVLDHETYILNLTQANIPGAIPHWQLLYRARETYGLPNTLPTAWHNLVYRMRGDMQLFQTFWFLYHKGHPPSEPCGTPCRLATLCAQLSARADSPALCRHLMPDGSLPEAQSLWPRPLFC
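HMU-PC0 cleavage (9 uM final) by human placental ASM, 60 min at 37 °C following 10 min compound exposure at RT; stopped at pH 10, fluorescence Ex 386/Em 447 nm.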
TDP1 cell noCPT: qHTS for Inhibitors of human tyrosyl-DNA phosphodiesterase 1 (TDP1): qHTS in cells in absence of CPT; Potency, µM (doses to about 46.2 µM), without a hit: top-dose activity change, negative = growth inhibition, most hits filed as inhibitors; 15% of 420,000 active; AID 686978, 2013; DT40 Tdp1-/- hTDP1 cells, no CPT, ATP luminescence, 48 h; also: potency is read from the fitted curve at half-maximal effect; % is scaled to controls: 0 for no effect and ±100 for the full control effect; nearly all actives have a fitted effect of over 55% in size
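Readout: luminescence from CellTiter-Glo after 30 min in the dark at RT. Cells: DT40 Tdp1-/- with stable hTDP1, 400/well. Exposure: compounds alone, ≥48 hr, 37 °C.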
Numbers without * were called inactive; ? = inconclusive; / = no result shown. Unless noted, calls follow the shape of the dose curve; as a rule, active = well fitted curve in the direction sought with a large enough effect; inconclusive = small, poorly fitted or top-dose-only effect, or another doubt; inactive = no such curve, though single readings can be large; an effect the other way counts as inactive or inconclusive.

SMILES	IL1B secr inh	HepG2 tox	TDP1 cell CPT	TGFb SMAD3 inh	ASM inhibitor	TDP1 cell noCPT
CC(C)Oc1ccc(-c2nc(-c3cccnc3)no2)cc1	/	-24.4%	?	27.7%	/	?
Cc1cc(C)c(NC(=O)Nc2ccc3snnc3c2)c(C)c1	/	-21.1%	?	-0.6%	/	18.4µM*
Cc1c(N(C)C(=O)COc2ccc3ccccc3c2)c(=O)n(-c2ccccc2)n1C	15.4	-3.9%	-6.8%	-3.0%	-1.6%	1.1%
Cc1ccc(-n2cccc2C(=S)N=P(N(C)C)(N(C)C)N(C)C)cc1	-59.2*	-61.8%	2.06µM*	?	?	1.64µM*
CCN1CCN(C(=O)c2[nH]c3ccc(OC)cc3c2C)CC1	-6.4	1.8%	-15.2%	2.9%	2.1%	-0.9%
COc1ccc(/C=C/c2ccc3c(Br)ccc(O)c3n2)cc1	102.9	-19.1%	10.3µM*	-9.2%	18.4%	20.6µM*
CC(C)NC(=O)N1Cc2cc(C(=O)NC3CCC3)nc(-c3cccc(-c4cncnc4)c3)c2[C@H]1CCO	0.0	/	-23.6%	/	/	-28.6%
CCOC(=O)N1CCc2c(sc(NCc3sccc3C)c2C(=O)Nc2ccc(OC)cc2OC)C1	/	-2.0%	?	-29.6%	/	?
CC(C)c1ccc(OCc2ccc(C(=O)N3CCN(c4ccccn4)CC3)cc2)cc1	-1.9	-16.2%	?	?	-5.7%	20.6µM*
Cc1ccc(NC(=O)CSc2nccn2Cc2ccccc2)cc1C	0.0	-7.0%	?	7.4%	-2.8%	20.6µM*
Cc1nnc(NC(=O)c2ccc(F)c(S(=O)(=O)N3CCCCC3)c2)s1	6.3	-28.1%	-14.4%	0.8%	/	-20.4%
CC(C)=C1C2CCC1C1C(=O)N(NC(=O)COc3ccc(Cl)c(C)c3)C(=O)C21 (stereo unspecified)	-67.8*	-13.3%	-18.8%	0.0%	-13.6%	-11.9%
CC(C)N=c1scc(-c2ccco2)n1/N=C/c1ccc(O)c(O)c1	-12.8	-63.9%	1.64µM*	?	15.8%	1.46µM*
CC(=O)Nc1cc(-c2ccccc2F)cn2c(-c3ccccc3)cnc12	-25.1	-32.6%	16.4µM*	-14.4%	/	?
Cc1ccc2c(=O)cc(C(=O)Nc3ccc(S(=O)(=O)Nc4ncccn4)cc3)oc2c1C	/	-23.9%	?	-7.9%	/	?
Cc1cccc(-c2nc(SCc3cc(=O)c4cccc(F)c4[nH]3)n[nH]2)c1	/	-4.0%	?	?	/	?
COc1ccc2c(c1)c1c(c(=O)n(-c3ccccc3C)c(=O)n1CC(=O)Nc1c(C)cccc1C)n2C	/	2.7%	7.31µM*	-14.8%	/	9.2µM*
CC(NC(=O)/C(C#N)=C/c1ccc([N+](=O)[O-])o1)c1ccccc1 (stereo unspecified)	-104.6*	-78.6%	0.651µM*	?	142.1%	0.731µM*
COc1cc(Cl)c(C)cc1NC(=O)c1ccc2c(Cl)c3c(nc2c1)CCC3	/	9.6%	0.5%	13.9%	/	1.4%
COc1cccc(-c2ccc(NC(=O)C3CCCN(CCCn4cccn4)C3)cc2)c1 (stereo unspecified)	-25.8	-38.2%	?	21.5%	/	?
COc1ccc(C(C)(O)c2nc(-c3cccc(O)c3)cs2)cc1 (stereo unspecified)	?	-7.6%	18.4µM*	19.0%	/	23.1µM*
COc1ccc(CCNC(=O)CCn2c(=O)c3cccn3c3ccc(F)cc32)c(OC)c1OC	-15.3	-1.4%	13µM*	?	-0.4%	8.2µM*
CC(=O)c1ccc(NC(=O)c2ccc([N+](=O)[O-])o2)cc1	-97.5*	15.8µM*	2.06µM*	12.6µM*	-0.4%	1.84µM*

Assay outcomes deposited in PubChem BioAssay by National Center for Advancing Translational Sciences (NCATS).
